Records with an inconclusive call do not appear. Activity calls are given as the source filed them. Calls come from the whole dose curve; as a rule, active = well fitted curve in the direction sought with a large enough effect; inconclusive = small, poorly fitted or top-dose-only effect, or another doubt; inactive = no such curve, though single readings can be large; an effect the other way counts as inactive or inconclusive.

The nature of assay [1]: Quantitative High-Throughput drug screen in 47 multiple myeloma cell lines against the NCATS MIPE library collection: Delta47_JCRB cell viability assay (AID 1918925; note: nearly all actives have a fitted effect of over 45% in size). Summed up: (§1)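 Primary qHTS used for cherry-picking: cells at 500/well, library compounds for 48 h (37C, 5% CO2), luminescent ATP assay.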
Assay [2] is described as follows: Quantitative High-Throughput drug screen in 47 multiple myeloma cell lines against the NCATS MIPE library collection: EJM_DSMZ cell viability assay (AID 1918926; note: nearly all actives have a fitted effect of over 30% in size). A digest of the protocol: as §1
The nature of assay [3]: Quantitative High-Throughput drug screen in 47 multiple myeloma cell lines against the NCATS MIPE library collection: AMO1_DSMZ cell viability assay (AID 1918927; note: nearly all actives have a fitted effect of over 30% in size). A digest of the protocol:
as §1

Assay [4] can be described thus: Quantitative High-Throughput drug screen in 47 multiple myeloma cell lines against the NCATS MIPE library collection: ARP1_JJKsccF8 cell viability assay (AID 1918928; note: nearly all actives have a fitted effect of over 40% in size). A digest of the protocol: (§2)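 CellTiter-Glo luminescence after 48 h exposure gives viability, scaled between DMSO-only (100%) and media-only (0%) controls. Library compounds are pinned onto 500 myeloma cells per well, incubated at 37C with 5% CO2.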

Assay [5] is described as follows: Quantitative High-Throughput drug screen in 47 multiple myeloma cell lines against the NCATS MIPE library collection: Karpas620_DSMZ cell viability assay (AID 1918959). Note: nearly all actives have a fitted effect of over 30% in size. Summed up:
(§3)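 Relative luminescence from CellTiter-Glo served as the viability signal, referenced to DMSO-treated (100%) and cell-free medium (0%) controls. Treatment lasted 48 hours at 37C with 500 cells per well.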

Assay [6] can be described thus: Quantitative High-Throughput drug screen in 47 multiple myeloma cell lines against the NCATS MIPE library collection: KMM1_JCRB cell viability assay (AID 1918960). Note: nearly all actives have a fitted effect of over 30% in size. Summed up:
as §2

A short description of assay [7]: Quantitative High-Throughput drug screen in 47 multiple myeloma cell lines against the NCATS MIPE library collection: Karpas417_ECACC cell viability assay (AID 1918961). Particulars: Karpas417 myeloma viability, CellTiter-Glo ATP luminescence, 48 h; viability (% of DMSO): at 45.8 µM (top of the series). Summed up:
as §3
On the technique in general: ATP-based viability assays read luminescence as a measure of living cells.

Assay [8] can be described thus: Quantitative High-Throughput drug screen in 47 multiple myeloma cell lines against the NCATS MIPE library collection: KHM11_PLB cell viability assay (AID 1918962). Note: nearly all actives have a fitted effect of over 35% in size. Summed up: as §3
A short description of assay [9]: Quantitative High-Throughput drug screen in 47 multiple myeloma cell lines against the NCATS MIPE library collection: JIM3_ECACC cell viability assay (AID 1918963; note: nearly all actives have a fitted effect of over 35% in size). A digest of the protocol: as §3
A short description of assay [10]: Quantitative High-Throughput drug screen in 47 multiple myeloma cell lines against the NCATS MIPE library collection: JIM1_ECACC cell viability assay (AID 1918964). A digest of the protocol:
as §1

The nature of assay [11]: Quantitative High-Throughput drug screen in 47 multiple myeloma cell lines against the NCATS MIPE library collection: INA6_PLB cell viability assay (AID 1918965; note: nearly all actives have a fitted effect of over 55% in size). Summed up: as §3
A short description of assay [12]: Quantitative High-Throughput drug screen in 47 multiple myeloma cell lines against the NCATS MIPE library collection: KMS12BM_JCRB cell viability assay (AID 1918971). Note: nearly all actives have a fitted effect of over 35% in size. Summed up: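 qHTS of the MIPE 4.0 collection: 500 myeloma cells/well, 48 h drug exposure at 37C in 5% CO2, then CellTiter-Glo for 5 min at room temperature before luminescence reading.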
Assay [13] in a line: Quantitative High-Throughput drug screen in 47 multiple myeloma cell lines against the NCATS MIPE library collection: KMS12PE_JCRB cell viability assay (AID 1918972). Note: nearly all actives have a fitted effect of over 30% in size. A digest of the protocol: as §3
Assay [14] is described as follows: Quantitative High-Throughput drug screen in 47 multiple myeloma cell lines against the NCATS MIPE library collection: ARD_JJKsccE7 cell viability assay (AID 1918929). Summed up:
as §1

A short description of assay [15]: Quantitative High-Throughput drug screen in 47 multiple myeloma cell lines against the NCATS MIPE library collection: JJN3_DSMZ cell viability assay (AID 1918966; note: nearly all actives have a fitted effect of over 50% in size). Summed up:
as §1

A short description of assay [16]: Quantitative High-Throughput drug screen in 47 multiple myeloma cell lines against the NCATS MIPE library collection: H1112_PLB cell viability assay (AID 1918967; note: nearly all actives have a fitted effect of over 30% in size). A digest of the protocol: as §1
The nature of assay [17]: Quantitative High-Throughput drug screen in 47 multiple myeloma cell lines against the NCATS MIPE library collection: KMS27_JCRB cell viability assay (AID 1918970). Note: nearly all actives have a fitted effect of over 30% in size. Summed up: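 Luminescent ATP read-out (CellTiter-Glo, 5 min at room temperature) after 48 h compound exposure of 500 KMS27_JCRB cells per well; DMSO wells define full viability and media-only wells zero.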
Assay [18] is described as follows: Quantitative High-Throughput drug screen in 47 multiple myeloma cell lines against the NCATS MIPE library collection: KMS20_JCRB cell viability assay (AID 1918973). Note: nearly all actives have a fitted effect of over 45% in size. Summed up:
as §1

Assay [19] can be described thus: Quantitative High-Throughput drug screen in 47 multiple myeloma cell lines against the NCATS MIPE library collection: Karpas25_ECACC cell viability assay (AID 1918968; note: nearly all actives have a fitted effect of over 35% in size). Summed up:
as §1

Assay [20] is described as follows: Quantitative High-Throughput drug screen in 47 multiple myeloma cell lines against the NCATS MIPE library collection: KMS21BM_JCRB cell viability assay (AID 1918974). Particulars: ATP luminescence, 48 h; viability: at 45.8 µM (top of the series) unless noted. A digest of the protocol:
as §1
Potency is the fitted concentration of half-maximal effect.

Take `CC(=O)SC[C@@H](C)C(=O)N1CCC[C@H]1C(=O)N[C@@H](Cc1ccccc1)C(=O)O`: the Potency result in assay [1], in [2], in [3], in assay [4], in assay [5] and in assay [6] was “inactive” each time. In addition, the Potency entry in assay [7], in [8], in [9], in assay [10], in assay [11] and in assay [12] was “inactive” each time. Moreover, in assay [13], the Potency entry was “inactive”.
Turning to `Cc1cc(Nc2ncnc3ccc(-c4ccc(CNCCS(C)(=O)=O)o4)cc23)ccc1Oc1ccn2ncnc2c1`, the Potency in assay [1] is 1.66 µM (active); in assay [2], 20.9 µM (active); in [3], 0.935 µM (active); in assay [4] it was 11.8 µM (active); in assay [14] it was 2.35 µM (active); in assay [5] it was 5.26 µM (active). Further, the Potency in [6] was 1.18 µM (active); in assay [8], 6.62 µM (active); in [9], 9.35 µM (active); in assay [10] it was 5.26 µM (active); in assay [11], 1.87 µM (active); in assay [15] it was 18.7 µM (active). Besides, the Potency in assay [16] is 6.62 µM (active); in assay [17], 2.64 µM (active); in [12], 18.7 µM (active); in [13], 5.26 µM (active); in assay [18], 2.09 µM (active).
Turning to `CNc1nccc(-c2cccnc2Oc2cc(C(=O)Nc3cccc(C(F)(F)F)c3)ccc2C)n1`, the Potency in assay [1] was 16.6 µM (active); in [2], 16.6 µM (active); in [3] it was 9.35 µM (active); in assay [4] it was 23.5 µM (active); in assay [14] it was 9.35 µM (active); in assay [5], 5.9 µM (active). Also, the Potency in [8] was 1.05 µM (active); in [9], 18.7 µM (active); in assay [10], 8.33 µM (active); in [11], 4.18 µM (active); in [15], 18.7 µM (active); in assay [16], 14.8 µM (active). Besides, the Potency in [17] is 7.43 µM (active); in [13], 10.5 µM (active); in [18], 9.35 µM (active).
One may read the viability as a read-out of living cells in per cent, often relative to untreated cells. Regarding `Nc1ccn([C@@H]2CS[C@H](CO)O2)c(=O)n1`, the values for the Potency in [1], in [19] and in [18] were 42.9 µM (active), 24.1 µM (active) and 10.8 µM (active), respectively. The Potency result in assay [2], in [3], in assay [4], in assay [14], in assay [5] and in assay [6] was “inactive” each time. The Potency entry in [9], in assay [12] and in [13] was “inactive” in each case. Moreover, in assay [20], the viability was 155% [at 92.2 µM] (active).
Turning to `COc1cc2ncnc(Nc3ccc(F)c(Cl)c3)c2cc1NC(=O)C=CCN1CCCCC1`, the Potency was 5.26 µM (active) in assay [1]; 20.9 µM (active) in assay [2]; 2.96 µM (active) in assay [3]; 23.5 µM (active) in [4]; 9.35 µM (active) in assay [14]; 2.96 µM (active) in [5]. Further, the Potency in assay [6] is 8.33 µM (active); in [8], 3.32 µM (active); in assay [9], 6.62 µM (active); in [10] it was 10.5 µM (active); in assay [11], 3.72 µM (active); in assay [15] it was 20.9 µM (active). Also, the Potency was 8.33 µM (active) in assay [16]; 2.96 µM (active) in [19]; 4.18 µM (active) in assay [17]; 18.7 µM (active) in assay [12]; 2.96 µM (active) in [18].
Regarding `Nc1ncnc2c1c(-c1cccc(OCc3ccccc3)c1)cn2C1CC(CN2CCCC2)C1` (stereo unspecified), the Potency in assay [1] is 0.059 µM (active); in assay [2] it was 23.5 µM (active); in assay [3], 16.6 µM (active); in assay [4] it was 16.6 µM (active); in assay [14], 1.18 µM (active); in [5] it was 5.9 µM (active). In addition, the Potency was 4.18 µM (active) in assay [6]; 5.26 µM (active) in assay [8]; 0.0833 µM (active) in assay [9]; 0.296 µM (active) in [10]; 6.62 µM (active) in assay [11]; 5.9 µM (active) in assay [15]. Moreover, the Potency was 16.6 µM (active) in assay [16], 23.5 µM (active) in assay [12], 9.35 µM (active) in assay [13] and 0.132 µM (active) in [18].
As to `CC[C@H]1CN2CCc3cc(OC)c(OC)cc3[C@H]2C[C@@H]1C[C@@H]1NCCc2cc(OC)c(OC)cc21`, the Potency in [1] is 0.166 µM (active); in [2], 0.187 µM (active); in [3], 0.235 µM (active); in assay [4], 0.187 µM (active); in [14], 0.296 µM (active); in [5] it was 0.235 µM (active). Also, the Potency was 0.187 µM (active) in [6]; 0.264 µM (active) in [9]; 0.0526 µM (active) in assay [11]; 0.209 µM (active) in assay [15]; 0.264 µM (active) in assay [16]; 0.118 µM (active) in assay [19]. Moreover, the Potency in assay [17] was 0.148 µM (active); in [12], 0.209 µM (active); in assay [13], 0.132 µM (active); in [18] it was 0.59 µM (active); in [20], 0.264 µM (active).
For `CCS(=O)(=O)c1cccc(-c2cc(C(=O)NC3CCN(C)CC3)c(C)c3[nH]c4ncc(C)cc4c23)c1`, the Potency in assay [1] is 0.662 µM (active); in assay [2], 2.64 µM (active); in assay [3] it was 9.35 µM (active); in assay [4], 2.09 µM (active); in assay [14] it was 3.32 µM (active); in assay [5], 1.66 µM (active). Also, the Potency in assay [6] was 2.96 µM (active); in assay [9], 0.935 µM (active); in [10], 0.935 µM (active); in assay [11], 0.418 µM (active); in assay [15] it was 1.66 µM (active); in assay [16] it was 4.69 µM (active). The Potency was 1.18 µM (active) in assay [19]; 1.32 µM (active) in assay [17]; 5.9 µM (active) in assay [12]; 3.32 µM (active) in assay [13]; 1.32 µM (active) in [18].
On to `CC(C)C[C@H](NC(=O)CNC(=O)c1cc(Cl)ccc1Cl)B(O)O`, for which the Potency in [1] was 0.0469 µM (active); in assay [2], 0.148 µM (active); in [3], 0.0469 µM (active); in [4], 0.059 µM (active); in assay [5] it was 0.118 µM (active); in assay [6], 0.0662 µM (active). For the same molecule, the Potency was 0.0418 µM (active) in assay [7]; 0.0469 µM (active) in [8]; 0.105 µM (active) in assay [9]; 0.105 µM (active) in [10]; 0.0372 µM (active) in assay [11]; 0.105 µM (active) in assay [15]. The Potency in assay [16] is 0.105 µM (active); in assay [19], 0.0418 µM (active); in assay [17] it was 0.118 µM (active); in assay [12], 0.132 µM (active); in assay [13] it was 0.0743 µM (active); in assay [18] it was 0.132 µM (active).
As to `CC(C)(C)c1cnc(CSc2cnc(NC(=O)C3CCNCC3)s2)o1`, the Potency in [1] is 0.264 µM (active); in [2] it was 0.105 µM (active); in assay [3], 1.48 µM (active); in assay [4] it was 0.209 µM (active); in [5], 0.372 µM (active); in assay [6], 0.187 µM (active). The Potency is 0.132 µM (active) in assay [7]; 0.0743 µM (active) in assay [8]; 0.235 µM (active) in assay [9]; 0.0743 µM (active) in assay [10]; 0.235 µM (active) in [11]; 0.0833 µM (active) in assay [15]. For the same molecule, the Potency in assay [16] was 0.469 µM (active); in [19], 0.209 µM (active); in assay [12] it was 0.132 µM (active); in [13], 0.526 µM (active); in assay [18], 0.0743 µM (active); in [20] it was 0.0662 µM (active).

The values above are taken from PubChem BioAssay (NCATS).
